# Screening data: PubChem, National Center for Advancing Translational Sciences (NCATS)
# BAZ2B block = blocks human BAZ2B; Potency, µM (titrated, usually from 114 µM), without a hit: at the top dose activity change, negative = inhibition, actives largely listed as inhibitors; Q9UIF8; AID 504333; AlphaScreen BAZ2B-H3K14Ac peptide displacement; actives 4.4% (n = 360,000); note: potency is the fitted concentration of half-maximal effect; % is set by controls: 0 for no effect and ±100 for the full control effect; nearly all actives have a fitted effect of over 60% in size
#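 In this displacement format the biotinylated H3(5-23) peptide acetylated at Lys14 serves as ligand at 50 nM, with BAZ2B at 50 nM in PBS pH 7.4 containing 0.01% Tween-20. Donor and acceptor beads are 10 ug/mL final.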
# PI5P4K alpha inh = inhibitors of human PI5P4K alpha. P48426. PI5P4Kalpha enzyme, ADP-Glo luminescence, 60 min; stronger effect = lower value. max response, %. actives 1.2% (n = 330,000). AID 652105; active = max response of -50% or lower; inconclusive = between -30% and -50%; inactive = -30% or higher; note: value at the top dose of about 77 µM; % is set by controls: 0 for no effect and ±100 for the full control effect
#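 ADP-Glo luminescence end-point read after a 60 min room-temperature kinase reaction of PI5P4Kalpha plus substrate, initiated with ATP at 5 microM final. Buffer: 0.038 M HEPES pH 7.4, EGTA, 0.1% CHAPS, 5% DMSO.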
# HP1b binding inh = inhibitors of HP1-beta chromodomain binding to methylated histone tails. actives 0.56% (n = 390,000). AlphaScreen HP1-beta / biotin-H3K9me3 peptide binding. Potency, µM (series often up to 114 µM), for the others: at the top dose activity change, negative = inhibition, hits mostly inhibitors; note: potency is the fitted concentration of half-maximal effect; nearly all actives have a fitted effect of over 70% in size
# Target sequence (P83916 whole entry, looked up): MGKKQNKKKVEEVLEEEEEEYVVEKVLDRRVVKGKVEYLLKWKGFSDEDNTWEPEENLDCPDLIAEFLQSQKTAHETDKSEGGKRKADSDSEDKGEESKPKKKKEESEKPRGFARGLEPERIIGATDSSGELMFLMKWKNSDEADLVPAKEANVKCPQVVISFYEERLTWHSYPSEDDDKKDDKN
#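 HP1-beta protein (50 nM final) preincubated 30 min at room temperature with biotinylated H3(1-18)K9me3 peptide (50 nM) in PBS pH 7.4, 0.01% Tween-20, then compound added for 30 min. AlphaScreen streptavidin donor/nickel chelate acceptor beads (10 ug/mL final), 30 min dark, luminescence read.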
# L3MBTL1 inh = inhibitors of human L3MBTL1 | Q9Y468 | AlphaScreen L3MBTL1–H3K9me1 peptide binding | Potency, µM (doses to about 57.1 µM), for the others: top-dose activity, negative = inhibition, most hits filed as inhibitors | actives 0.66% (n = 230,000) | AID 485360; note: potency is the fitted concentration of half-maximal effect; % is set by controls: 0 for no effect and ±100 for the full control effect; nearly all actives have a fitted effect of over 60% in size
#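 AlphaScreen proximity signal between nickel-chelate acceptor and streptavidin donor beads (final 10 ug/mL) reports binding of 50 nM L3MBTL1 to 75 nM biotin-H3 K9me1 peptide; complex incubated with compounds 30 min at room temperature; cefsulodin titration as control.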
# G9a inh = inhibitors of human histone lysine methyltransferase G9a | Q96KQ7 | G9a H3K9 monomethylation, AlphaScreen, 2 h | Potency, µM (top dose mostly 102 µM), for the others: at the highest dose activity, negative = inhibition, usual class: inhibitors | actives 8.8% (n = 350,000); note: potency is the fitted concentration of half-maximal effect; % is set by controls: 0 for no effect and ±100 for the full control effect; nearly all actives have a fitted effect of over 75% in size
# Target sequence (Q96KQ7 913-1193 limits assumed): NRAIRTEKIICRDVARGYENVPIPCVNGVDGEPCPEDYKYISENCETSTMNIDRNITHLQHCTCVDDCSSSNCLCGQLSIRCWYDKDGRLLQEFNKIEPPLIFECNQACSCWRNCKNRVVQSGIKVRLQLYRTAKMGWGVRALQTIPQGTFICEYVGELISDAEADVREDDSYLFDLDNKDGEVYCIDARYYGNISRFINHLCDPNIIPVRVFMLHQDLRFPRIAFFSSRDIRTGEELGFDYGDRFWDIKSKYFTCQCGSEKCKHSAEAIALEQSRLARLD
#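 Signal arises when biotinylated H3K9 peptide, once monomethylated, bridges streptavidin donor and antibody-captured acceptor beads. Enzyme at 20 nM was preincubated 15 min with test compounds; peptide 500 nM and SAM 20 uM then reacted for 2 h.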
# JMJD2A Tudor = inhibitors of human JMJD2A Tudor domain | O75164 | AlphaScreen JMJD2A-Tudor / H3K4me3 peptide binding | Potency, µM (highest dose often 114 µM), without a hit: at the top dose activity change, negative = inhibition, hits mostly inhibitors | actives 4.4% (n = 390,000) | AID 504339; note: potency is the fitted concentration of half-maximal effect; % is set by controls: 0 for no effect and ±100 for the full control effect; nearly all actives have a fitted effect of over 50% in size
# Active calls of the source: *; ? = inconclusive; nt = no result shown; [ ] = remark or other dose. An excerpt weighted towards active compounds, which were near 11% of everything screened. Unless noted, calls come from the whole dose curve; as a rule, active = well fitted inhibition curve with a large enough effect; inconclusive = small, poorly fitted or top-dose-only effect; inactive = no such curve, though single readings can be large or run the other way.
SMILES,BAZ2B block,PI5P4K alpha inh,HP1b binding inh,L3MBTL1 inh,G9a inh,JMJD2A Tudor
O=C(NCc1ccc(Cl)cc1)c1ccc2c(Cl)c3c(nc2c1)CCCC3,-11.8%,nt,18.7%,nt,8.5%[59 µM],-15.2%
CCn1c2ccccc2c2cc(NC(=O)c3cc(C)on3)ccc21,?,25.8,30.2%,nt,-31.1%,-7.9%
COc1nc(=O)n(C2CCCO2)cc1C (stereo unspecified),nt,1.0,32.6%,nt,nt,-11.1%
O=C(O)COCc1nc2ccccc2s1,-25.1%,-1.8,59.2%,nt,50.1µM*,-1.7%
CC1CCCCN1CCCNC(=O)c1ccc2c(c1)sc1nc(-c3ccc(F)cc3)cn12 (stereo unspecified),2.4%,nt,15.2%,nt,1.3%[59 µM],-15.8%
CCc1cccc(NC(=O)CSC2=NS(=O)(=O)c3ccccc32)c1,-7.8%,-11.7,21.6%,nt,8.91µM*,-19.0%
CC(=O)N1CCc2cc(C(=O)CN3CCN(c4ccccn4)CC3)ccc21,8.5%,2.3,36.9%,nt,20µM*,1.1%
Cc1ccc(S(=O)(=O)n2nc(C)c(S(=O)(=O)N3CCOCC3)c2C)cc1,?,0.8,47.5%,nt,35.5µM*,?
O=C(COC(=O)C1CC(=O)N(Cc2ccco2)C1)Nc1ccccc1[N+](=O)[O-] (stereo unspecified),-3.5%,-0.1,-9.3%,-9.3%,-43.3%,-20.1%
COc1cc(/C=N/n2c(-c3cc(C)[nH]n3)n[nH]c2=S)ccc1O,-26.8%,-9.4,46.7%,0.0%,3.98µM*,?
Clc1ccccc1-c1nnc2sc(-c3ccc4c(c3)OCO4)nn12,3.3%,nt,?,-3.4%,1.78µM*,?
CC(C)(C)NC(=O)COC(=O)CNC(=O)C1CCCCC1,nt,nt,10.9%[57 µM],nt,nt,6.9%[57.1 µM]
C[C@H](CCCC(C)(C)O)[C@H]1CC[C@H]2[C@@H]3CC=C4C[C@@H](O)CC[C@]4(C)[C@H]3CC[C@]12C,nt,nt,nt,nt,5.1%[12.7 µM],nt
N#C/C(=C\c1ccncc1)C(N)=O,-15.0%,-8.1,23.4%,5.4%,-47.5%,-7.7%
CN(C)c1ccc(/C=N\NC(=O)c2csnn2)cc1,7.6%,-17.1,27.1%,-3.4%,3.4%[0.0925 µM],-5.5%[57.1 µM]
Cc1ccccc1Nc1c(-c2ccc(N3CCOCC3)cc2)nc2ccc(Br)cn12,?,nt,?,nt,7.08µM*,?
Cc1ccc(/C=N/n2c(-c3ccco3)n[nH]c2=S)s1,-13.9%,-8.0,13.8%,-1.1%,1.26µM*,20µM*
COc1cc(-c2nc3sccn3c2Nc2c(C)cccc2C)ccc1O,11.8%,nt,?,nt,7.6%[59 µM],56.2µM*
Cc1csc2nc(COc3ccc(NC(=O)COc4ccc(F)cc4)cc3)cc(=O)n12,-3.4%,nt,23.0%,nt,-23.6%[59 µM],-19.5%
Cc1c(F)cccc1NC(=O)CCCCCC1NC(=O)NC1C (stereo unspecified),1µM*,-4.1,?,nt,0.708µM*,0.891µM*
O=C1/C(=C\c2cc(Cl)c(O)c(Cl)c2)SC(=S)N1Cc1ccccc1,50.1µM*,-102.0*,?,nt,14.1µM*,50.1µM*
CCCCOC(=O)c1ccc(NC(=O)c2csnn2)cc1,2.9%,nt,17.0%,nt,-9.7%[59 µM],-5.0%
Cc1ccc(S(=O)(=O)CC(O)COc2ccc(C#N)cc2)cc1 (stereo unspecified),4.4%,-2.7,6.0%,4.1%,23.4%[59 µM],-11.0%
Cc1cc(C(=O)CSc2nc3ccccc3[nH]2)c(C)n1Cc1ccco1,?,-2.5,-14.1%,-5.5%,14.1µM*,?
Cn1c(SCc2cccc(Br)c2)nc2c1c(=O)[nH]c(=O)n2C,-0.4%,0.8,38.7%,-0.2%,12.0%,-13.3%
SMILES,BAZ2B block,PI5P4K alpha inh,HP1b binding inh,L3MBTL1 inh,G9a inh,JMJD2A Tudor
COc1ccc2c(c1)CC(C(=O)Nc1ccc(OC)cc1OC)CO2 (stereo unspecified),-18.4%,nt,36.4%[57 µM],nt,-41.1%[59 µM],-22.7%
O=C(c1cccc(Cl)c1)N1CCN(c2ncccn2)CC1,3.3%,-1.5,53.5%,nt,-7.8%,12.1%
CCOc1ccc(S(=O)(=O)N(C(C)=O)c2ccc3oc(C)c(C(=O)OC)c3c2)cc1,-0.8%,nt,19.2%,nt,0.6%[59 µM],-1.7%
CC(=O)[C@H]1[C@@H]2C(=O)N(c3cccc(Cl)c3)C(=O)[C@@H]2[C@H]2c3ccccc3C=CN21,?,-17.6,1.9%,-3.8%,1.41µM*,?
CCOc1ccc(C(=O)CSCCC(=O)O)cc1,nt,-3.6,45.2%,nt,31.6µM*,-12.5%
CC(=O)c1ccc(OCC(O)CN2CCN(CCN3C(=O)c4cccc5cccc(c45)C3=O)CC2)cc1 (stereo unspecified),-37.1%,-6.6,3.0%,-2.5%,-22.9%[59 µM],?
CCN(CC)c1ccc(S(=O)(=O)N2CCOCC2)cc1NC(=O)CSC(=S)N1CCCC1,-23.9%,2.9,6.9%,nt,7.94µM*,?
O=C(CNCc1ccccc1Cl)NCc1ccco1,20µM*,0.1,22.4µM*,50.2%,-137.5%[59 µM],-99.3%
COc1ccc(-n2c(-c3cc(-c4ccccc4)sc3N)n[nH]c2=S)cc1,-17.2%,-19.9,36.1%,nt,0.7%,-15.2%
Cc1[nH]c2ccc(C(=O)NCCc3ccccc3Cl)cc2c1C,?,nt,-5.6%,nt,-9.3%[59 µM],-34.1%
O=C(Cc1ccc(F)cc1)Nc1cccc(-c2cn3c(n2)SCC3)c1,?,-4.0,-18.0%,-21.0%,10µM*,-21.2%
COC(=O)c1c(NC(=S)Nc2ccc(CC(=O)O)cc2)sc(C)c1C,-3.0%,-23.3,-1.9%,-5.2%,8.91µM*,-9.9%[57.1 µM]
CCOC(=O)N1CCN(C(=O)CCc2nc3sc4c(c3c(=O)[nH]2)CCCC4)CC1,-3.1%,-0.1,25.1%,2.6%,16.6%,-1.1%
